Target: Hexose transporter 1 (Plasmodium falciparum) (UniProt O97467)
Test: ST_JUDE_LEISH: Cytotoxicity at 2uM final concentration against transgenic Leishmania Mexicana promastigotes LmPfHT that are glucose transport deficient and complemented with the Plasmodium falciparum hexose transporter. Activity is measured by DNA content using SYBR green in vitro
Type: functional

| Structure (SMILES) | inhibition [%] |
| --- | --- |
| N#CCCN1CCN(Cc2cccc(-c3ccc(-c4nc5ccccc5[nH]4)cc3)c2)CC1 | 3.22 |
| COc1ccc(-c2cccc(NC(=O)c3ccc(Cl)cc3)c2)cc1CN1CCC(O)CC1 | 0.09 |
| CCOC(=O)c1cccc(NC(=N)Nc2nc(C)cc(NCCc3ccccc3)n2)c1 | 7.16 |
| O=[N+]([O-])c1cccc(CNCC2CCN(Cc3ccc(-c4ccccc4)cc3)CC2)c1 | 2.39 |
| COc1ccc2nccc([C@@H](O)CN3CCC(NCc4nc5c([N+](=O)[O-])cccc5[nH]4)CC3)c2c1 | 2.99 |
| NC1=NC2(CCCCC2)N(OCCCCCCc2ccccc2)C(N)=N1 | 1.39 |
| COc1ccc2nccc(NC(=O)N3CCC(NCCOc4cc(F)cc(F)c4)CC3)c2n1 | 12.1 |
| O=C(Nc1cccc(CN2CCCN(Cc3ccsc3)CC2)c1)c1cc2ccccc2s1 | 0.58 |
| Cn1nc(C(F)(F)F)c(-c2ccc(Br)cc2)c1NC(=O)Cc1ccccc1F | 3.22 |
| CCNc1cc(C)nc(Nc2ccc(NC(=O)c3ccccc3Br)cc2)n1 | 9.16 |
| CC(=O)N(Cc1nc(-c2cc(C(F)(F)F)cc(C(F)(F)F)c2)cs1)c1c(C)cccc1C | 4.86 |
| C(=C(c1cccs1)c1cccs1)c1ccc(CNC2CCN(Cc3ccccc3)CC2)cc1 | 6.16 |
| O=c1cc(NCCCNCc2ccc(C(F)(F)F)cc2F)[nH]c2ccccc12 | 0.29 |
| OCCN1CCN(Cc2ccc(-c3ccc(-c4nc5ccccc5[nH]4)cc3)cc2)CC1 | 9.51 |
| COc1ccc2ncc(F)c(NC(=O)C3CCC(NCc4cc5c(F)cccc5[nH]4)CC3)c2n1 (stereo not drawn) | 80.8 |
| c1ccc(N2CCN(c3cc(-c4cccnc4)nc(-c4ccncc4)n3)CC2)nc1 | 1.5 |
| N=C1NC(=O)C(=Cc2cn(-c3ccccc3)nc2-c2cccc(S(=O)(=O)N3CCCC3)c2)S1 | 6.98 |
| O=C(/C=C/c1cc(C(F)(F)F)ccc1F)NCCCCCN1CCC(c2c[nH]c3ccccc23)CC1 | 1.47 |
| O=C(Nc1cc(C(F)(F)F)ccc1N1CCOCC1)C(Cl)(Cl)Cl | 9.77 |

| Structure (SMILES) | inhibition [%] |
| --- | --- |
| CCc1ccc(Cc2cnc3nc(N)nc(N)c3c2C)cc1CC | 0.71 |
| CCOC(=O)c1ccc(NC(=O)Nc2cccc(-c3ccc(-c4nc5cccc(C)c5[nH]4)s3)c2)cc1 | 0.81 |
| Cc1cc2c(NC(=O)NC3CCN(CCc4cccc(Cl)c4)CC3)cccc2cn1 | 1.1 |
| O=C(NCCCc1ccccc1)c1ccc(O)c(-c2cc(Cl)cc(Cl)c2)c1 | 4.32 |
| CS(=O)(=O)CCNCc1cccc(-c2ccc3c(Nc4ccc(Oc5cccnc5)cc4)ccnc3c2)c1 | -1.49 |
| COc1cccc(C2CCN(CCN3CCC(CNC(=O)c4ccc(-c5ccc(C(F)(F)F)cc5)cc4)CC3)CC2)c1 | 1.07 |
| O=C(NCCN1CCCc2ccccc21)C1CCN(c2nc(-c3ccc(Cl)cc3)no2)CC1 | 2.11 |
| CCNc1cc(-c2cccc(OC)c2)nc(Nc2ccc(F)cc2)n1 | 7.1 |
| CN(C)CCOc1cccc(-c2cnc(N)c(-c3nc4cc(S(C)(=O)=O)ccc4[nH]3)c2)c1 | 2.26 |
| O=C(NCCCCN1CCC(O)(c2ccc(Cl)cc2)CC1)c1ccc(Br)cc1 | 2.65 |
| CC(C)(C)c1nn(-c2ccc(Cl)cc2)c2[nH]c(=O)c(CNC3CCCC3)cc12 | 6.85 |
| CCOC(=O)c1cnc2c(OC)cc(OC)c(Cl)c2c1Nc1ccccc1 | 4.89 |
| CCCc1ccc(Nc2nc(C)cc(N(CC)CCCN3CCCCC3)n2)cc1 | -2.14 |
| COc1cc(NC(=O)c2c(-c3c(F)cccc3Cl)noc2C)c(OC)cc1Cl | -1.52 |
| NS(=O)(=O)c1ccc(CNc2ccc3ncc(-c4ccc(Cl)cc4)n3n2)cc1 | 0.08 |
| Cc1ccc2sc(N(CCCn3ccnc3)C(=O)c3ccco3)nc2c1C | 2.76 |
| COC(=O)C(C)(C)Cc1c(SC(C)(C)C)c2cc(C(C)C)ccc2n1Cc1ccc(Cl)cc1 | 5.38 |
| COc1ccc(CCCN2C(=O)C(c3ccccc3)(c3ccccc3)N=C2N)cc1 | -0.94 |
| COc1ccc(F)cc1-c1ccccc1CNC(=O)c1cnn(-c2ccc([N+](=O)[O-])cc2)c1C(F)(F)F | 2.84 |

Target: Glucose transporter (Leishmania mexicana) (UniProt O61059)
Test: ST_JUDE_LEISH: Cytotoxicity at 2uM final concentration against transgenic Leishmania Mexicana promastigotes LmGT2 that are glucose transport deficient and complemented with the L. Mexicana glucose transporter 2. Activity is measured by DNA content using SYBR green in vitro
Type: functional

| Structure (SMILES) | inhibition [%] |
| --- | --- |
| N#CCCN1CCN(Cc2cccc(-c3ccc(-c4nc5ccccc5[nH]4)cc3)c2)CC1 | 0.84 |
| COc1ccc(-c2cccc(NC(=O)c3ccc(Cl)cc3)c2)cc1CN1CCC(O)CC1 | 1.8 |
| CCOC(=O)c1cccc(NC(=N)Nc2nc(C)cc(NCCc3ccccc3)n2)c1 | 5.39 |
| O=[N+]([O-])c1cccc(CNCC2CCN(Cc3ccc(-c4ccccc4)cc3)CC2)c1 | 0.56 |
| COc1ccc2nccc([C@@H](O)CN3CCC(NCc4nc5c([N+](=O)[O-])cccc5[nH]4)CC3)c2c1 | 1.31 |
| NC1=NC2(CCCCC2)N(OCCCCCCc2ccccc2)C(N)=N1 | 0.69 |
| COc1ccc2nccc(NC(=O)N3CCC(NCCOc4cc(F)cc(F)c4)CC3)c2n1 | -0.77 |
| O=C(Nc1cccc(CN2CCCN(Cc3ccsc3)CC2)c1)c1cc2ccccc2s1 | -0.93 |
| Cn1nc(C(F)(F)F)c(-c2ccc(Br)cc2)c1NC(=O)Cc1ccccc1F | -2.17 |
| CCNc1cc(C)nc(Nc2ccc(NC(=O)c3ccccc3Br)cc2)n1 | 4.36 |
| CC(=O)N(Cc1nc(-c2cc(C(F)(F)F)cc(C(F)(F)F)c2)cs1)c1c(C)cccc1C | 4.36 |
| C(=C(c1cccs1)c1cccs1)c1ccc(CNC2CCN(Cc3ccccc3)CC2)cc1 | 5.77 |
| O=c1cc(NCCCNCc2ccc(C(F)(F)F)cc2F)[nH]c2ccccc12 | -0.34 |
| OCCN1CCN(Cc2ccc(-c3ccc(-c4nc5ccccc5[nH]4)cc3)cc2)CC1 | 7.18 |
| COc1ccc2ncc(F)c(NC(=O)C3CCC(NCc4cc5c(F)cccc5[nH]4)CC3)c2n1 (stereo not drawn) | 77.4 |
| CCCCCCc1cc2cc(-c3nc(-c4ccc(OC)cc4)cs3)c(=O)oc2cc1O | -8.01 |
| c1ccc(N2CCN(c3cc(-c4cccnc4)nc(-c4ccncc4)n3)CC2)nc1 | 0.92 |
| N=C1NC(=O)C(=Cc2cn(-c3ccccc3)nc2-c2cccc(S(=O)(=O)N3CCCC3)c2)S1 | 7.82 |
| O=C(/C=C/c1cc(C(F)(F)F)ccc1F)NCCCCCN1CCC(c2c[nH]c3ccccc23)CC1 | 0.28 |
| O=C(Nc1cc(C(F)(F)F)ccc1N1CCOCC1)C(Cl)(Cl)Cl | 9.48 |

| Structure (SMILES) | inhibition [%] |
| --- | --- |
| CCc1ccc(Cc2cnc3nc(N)nc(N)c3c2C)cc1CC | 0.12 |
| CCOC(=O)c1ccc(NC(=O)Nc2cccc(-c3ccc(-c4nc5cccc(C)c5[nH]4)s3)c2)cc1 | 2.18 |
| Cc1cc2c(NC(=O)NC3CCN(CCc4cccc(Cl)c4)CC3)cccc2cn1 | -3.28 |
| O=C(NCCCc1ccccc1)c1ccc(O)c(-c2cc(Cl)cc(Cl)c2)c1 | 3.61 |
| CS(=O)(=O)CCNCc1cccc(-c2ccc3c(Nc4ccc(Oc5cccnc5)cc4)ccnc3c2)c1 | -3 |
| COc1cccc(C2CCN(CCN3CCC(CNC(=O)c4ccc(-c5ccc(C(F)(F)F)cc5)cc4)CC3)CC2)c1 | 1.17 |
| O=C(NCCN1CCCc2ccccc21)C1CCN(c2nc(-c3ccc(Cl)cc3)no2)CC1 | -2.23 |
| CCNc1cc(-c2cccc(OC)c2)nc(Nc2ccc(F)cc2)n1 | 2.87 |
| CN(C)CCOc1cccc(-c2cnc(N)c(-c3nc4cc(S(C)(=O)=O)ccc4[nH]3)c2)c1 | 2.58 |
| O=C(NCCCCN1CCC(O)(c2ccc(Cl)cc2)CC1)c1ccc(Br)cc1 | 4.04 |
| CCCCCCc1ncc(-c2cc3cc(O)c(-c4ccccc4)cc3oc2=O)s1 | -5.92 |
| CC(C)(C)c1nn(-c2ccc(Cl)cc2)c2[nH]c(=O)c(CNC3CCCC3)cc12 | 8.31 |
| CCOC(=O)c1cnc2c(OC)cc(OC)c(Cl)c2c1Nc1ccccc1 | 6.19 |
| CCCc1ccc(Nc2nc(C)cc(N(CC)CCCN3CCCCC3)n2)cc1 | 0.52 |
| COc1cc(NC(=O)c2c(-c3c(F)cccc3Cl)noc2C)c(OC)cc1Cl | -4.01 |
| NS(=O)(=O)c1ccc(CNc2ccc3ncc(-c4ccc(Cl)cc4)n3n2)cc1 | -0.35 |
| Cc1ccc2sc(N(CCCn3ccnc3)C(=O)c3ccco3)nc2c1C | 2.79 |
| COC(=O)C(C)(C)Cc1c(SC(C)(C)C)c2cc(C(C)C)ccc2n1Cc1ccc(Cl)cc1 | -0.32 |
| COc1ccc(CCCN2C(=O)C(c3ccccc3)(c3ccccc3)N=C2N)cc1 | -1.7 |
| COc1ccc(F)cc1-c1ccccc1CNC(=O)c1cnn(-c2ccc([N+](=O)[O-])cc2)c1C(F)(F)F | 4.07 |

From ChEMBL document CHEMBL3433997, “St. Jude Leishmania screening dataset” (2016)
